# Reference: PubChem BioAssay (NCI)
# This is part of a sample that, as a whole, favours compounds with a hit. Of some 83,000 tested, about 20% had one in any assay.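 Plates (96-well) were seeded with cells, treated with compound at one concentration, and incubated for 48 hours before percent growth was determined.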 A number with no mark means an inactive call. Activity calls are given as the source filed them. How the source made its calls: active means growth percent below 10; inactive means the rest.
# How the values were obtained:
# Test in all cases: NCI-60 one-dose screen, 48 h (100 = growth as untreated, 0 = no growth, -100 = all killed)
# Details in all cases: 10 µM unless noted
# HCT-15 colon = tested on: HCT-15 colon
# HT29 colon = tested on: HT29 colon
# SNB-19 CNS = tested on: SNB-19 CNS
# U251 CNS = tested on: U251 CNS
# PC-3 prostate = tested on: PC-3 prostate
# SK-MEL-5 melanoma = tested on: SK-MEL-5 melanoma
# UACC-62 melanoma = tested on: UACC-62 melanoma
# LOX IMVI melanoma = tested on: LOX IMVI melanoma
# SK-MEL-28 melanoma = tested on: SK-MEL-28 melanoma
# SK-MEL-2 melanoma = tested on: SK-MEL-2 melanoma
# EKVX NSCLC = tested on: EKVX NSCLC
# SN12C renal = tested on: SN12C renal
# UO-31 renal = tested on: UO-31 renal
# TK-10 renal = tested on: TK-10 renal
# ACHN renal = tested on: ACHN renal
# CAKI-1 renal = tested on: CAKI-1 renal
# A498 renal = tested on: A498 renal
# CCRF-CEM leukemia = tested on: CCRF-CEM leukemia
# MOLT-4 leukemia = tested on: MOLT-4 leukemia
SMILES,growth (HCT-15 colon),growth (HT29 colon),growth (SNB-19 CNS),growth (U251 CNS),growth (PC-3 prostate),growth (SK-MEL-5 melanoma),growth (UACC-62 melanoma),growth (LOX IMVI melanoma),growth (SK-MEL-28 melanoma),growth (SK-MEL-2 melanoma),growth (EKVX NSCLC),growth (SN12C renal),growth (UO-31 renal),growth (TK-10 renal),growth (ACHN renal),growth (CAKI-1 renal),growth (A498 renal),growth (CCRF-CEM leukemia),growth (MOLT-4 leukemia)
CN1CCN(Cc2ccc(NC(=O)c3cncc(C#Cc4cnc(N)c5cccnc45)c3)cc2C(F)(F)F)CC1,22.9%,7.8% (active),39.8%,33.9%,29.3%,-23.6% (active),-47.6% (active),-76.6% (active),-2.55% (active),-27.1% (active),14.1%,11.6%,2.87% (active),50.1%,6.51% (active),1.93% (active),-27.5% (active),16.9%,18.1%
CC(C)(C)n1cc(-c2ccnc(NCCNS(=O)(=O)c3ccccc3)c2)c(-c2cccc(O)c2)n1,9.17% (active),15.6%,80.8%,52%,41.5%,23.2%,70.1%,20.4%,60.4%,68.8%,63.4%,71.8%,61.3%,92%,67.1%,63.8%,55.1%,46.5%,38.2%
CCCCCCCCCCCCCCCCCCNC(=O)[C@H]1CSC(c2ccc(OC)c(F)c2)N1 (some centres undefined),71%,8.84% (active),65.1%,-53.1% (active),54.2%,23.8%,-86.5% (active),30.1%,-74.5% (active),-54.1% (active),17.5%,-80.7% (active),66.6%,59.5%,87.8%,52.9%,64.9%,-14.4% (active),10% (active)
COc1ccc(/C=N\NC(=O)CN2CCN(c3cc4c(cc3F)c(=O)c(C(=O)N/N=C/c3ccc(OC)cc3)cn4C3CC3)CC2)cc1,76.6%,90.2%,86.2%,95%,71.9%,72.2%,83.3%,90.1%,93.9%,103%,71.7%,79%,57.6%,100%,89.7%,95.1%,73.6%,81.5%,60%
Cc1cc(N/N=C/c2nc(-c3ccc(Cl)cc3)oc2C)c2cc(Br)ccc2n1,-20.3% (active),-45.8% (active),41.6%,-33.3% (active),80.2%,91.9%,58.2%,-43.4% (active),17.5%,108%,86.4%,20.5%,55.9%,25.2%,75.8%,90%,92.6%,4.11% (active),15%
NS(=O)(=O)c1ccc(-n2ncc3c(=O)[nH]c(CN4CCN(c5cc6c(cc5F)c(=O)c(C(=O)O)cn6C5CC5)CC4)nc32)cc1,89.7%,101%,94.9%,102%,82.5%,96.7%,74%,97.2%,93.5%,106%,92.6%,95%,70%,119%,94%,89.2%,102%,93.4%,97%
O=C1c2cc3c(cc2-c2c1c1cc(F)c(F)cc1c(=O)n2C[C@H](O)CO)OCO3,1.58% (active),0.994% (active),6.51% (active),-15.5% (active),8.59% (active),-91.5% (active),-48.2% (active),-45.4% (active),10.1%,-26% (active),14.7%,-12.6% (active),-56.8% (active),-27.6% (active),-61.5% (active),-4.95% (active),-79.4% (active),-10.9% (active),-26% (active)
COc1cc(OC)c(/C=C/C(=O)c2c(OC)cc(OC)cc2OC)c(OC)c1,26%,3.25% (active),32.8%,14.5%,42.8%,1.55% (active),7.8% (active),10.8%,21.9%,6.13% (active),38.2%,22.6%,30.3%,46.8%,35.9%,7.16% (active),7.18% (active),6.27% (active),-2.79% (active)
O=C1CCc2c(sc3[nH]c(=S)n(Cc4ccccc4)c(=O)c23)C1,7.5% (active),79.6%,11.8%,8.09% (active),13.9%,-75.6% (active),8.72% (active),11.7%,25%,-15.4% (active),13.9%,7.15% (active),-4.69% (active),29.6%,21.8%,24.1%,57.6%,4.68% (active),28.8%
CCCCCC(=O)Oc1ccc(/C(=C(\C)c2ccccc2)c2ccc(OCCN(CC)CC)cc2)cc1,38.6%,4.26% (active),85.3%,52.1%,55.7%,54.4%,57.4%,68.8%,53%,87.6%,92.5%,79.8%,48.4%,74.6%,87.9%,99.7%,84.8%,63.9%,46.1%
CC(=O)O[C@H]1CC[C@]2(C)[C@H]3CC[C@@H]4[C@H]5[C@H](C(C)C)CC[C@]5(C(=O)OCC(CO)(CO)N=C(N)N)CC[C@@]4(C)[C@]3(C)CC[C@H]2C1(C)C,10.4%,-69% (active),58.5%,-96.4% (active),41.2%,81.2%,86.8%,-48.8% (active),84.9%,102%,88.7%,13.7%,55.1%,88%,83.4%,81.1%,113%,11.3%,0.198% (active)
O=C(O)c1cn(C2CC2)c2cc(N3CCN(Cc4nc5c(cnn5-c5ccc([N+](=O)[O-])cc5)c(=O)[nH]4)CC3)c(F)cc2c1=O,102%,102%,106%,106%,93.9%,99%,86.6%,101%,106%,120%,93.4%,95.2%,71.8%,122%,103%,94.8%,101%,99%,99.4%
COc1ccc(/C=C/C(=O)c2ccc(NC(=O)c3cc4cc5ccccc5nc4s3)cc2)cc1OC,104%,101%,98.8%,103%,94.4%,93.5%,96.9%,94%,105%,103%,94.6%,98.1%,88.5%,126%,102%,98%,83.1%,104%,114%
COc1ccc(C2c3ccc4ccccc4c3Oc3ncnc(N)c32)cc1 (centres undefined),88.5%,104%,91.2%,92.8%,71.9%,85.5%,66.9%,76.5%,91.9%,71.9%,45.9%,96%,55.9%,113%,81.3%,50%,75.2%,89.2%,83.4%
COc1ccc(-c2cc(-c3ccc(N(C)C)cc3)nc(NC(=O)c3ccncc3)n2)cc1,90.4%,106%,90.2%,98%,83.5%,89.2%,101%,91.7%,108%,116%,99.8%,104%,72.1%,105%,98.7%,95%,76.5%,96.8%,111%
COc1ccc(S(=O)(=O)NCCNc2nccc(-c3c(-c4cccc([N+](=O)[O-])c4)nc4sccn34)n2)cc1,77.5%,74.8%,91.6%,91.1%,64.6%,63.6%,84%,88.6%,107%,100%,82.1%,70.3%,49.3%,108%,62.4%,68.1%,63.7%,75.2%,60.7%
